Growth data for 38 molecules are collected here from PubChem BioAssay (NCI).

Molecules are shown by their SMILES. About 83,000 compounds went through this panel and 20% of them were active in at least one assay; those are over-represented in the sample as a whole.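 Treatment: one concentration, 48 hours, 96-well format. Scoring: percent growth, with anything below 10 considered active.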 Calls of active or inactive are those of the source.

One experiment deals with OVCAR-4 ovarian. As to the kind of experiment: NCI-60 one-dose screen, 48 h (100 = growth as untreated, 0 = no growth, -100 = all killed). The settings on record: 10 µM unless noted.
Turning to `COC1C/C(=N\O)C2OC(c3ccccc3)OCC2O1` (stereo unspecified), the growth is 104% (inactive).
On the same count and under the same terms, to `Cc1cc(Nc2nc(N3CCN(C)CC3)nc3ccccc23)n[nH]1` belongs 54.5% (inactive); to `O=C1Nc2ccccc2/C1=C/C(=N/c1nnc(-c2ccccc2)s1)c1ccccc1`, 59.2% (inactive); to `COc1ccc(N(Cc2cc(OC)c(OC)c(OC)c2)C2OC(=O)c3ccccc32)cc1` (stereo unspecified), 62.7% (inactive).
Turning to `Cc1csc2ccc(Cl)cc12`, the growth is 98.1% (inactive).
As for `O=C1Nc2ccccc2/C1=C/C(=N/c1nnc(-c2ccc(Cl)cc2)s1)c1ccccc1`, the growth is 57.3% (inactive).
For the molecule `CC(=O)OCC1OC(OC2=C(CC=C(Cl)Cl)C(=O)c3ccccc3C2=O)C(OC(C)=O)C(OC(C)=O)C1OC(C)=O` (stereo unspecified), the growth is -34.4% (active).
For the molecule `Cc1cc2cc3cc(C)c(N(C)C)cc3[n+](C)c2cc1N(C)C`, the growth was 38.5% (inactive).

Another experiment concerns SK-OV-3 ovarian. Described as above. Particulars: 10 µM unless noted.
For the molecule `O=C(O)C(O)C(O)C(=O)O.[NH-]C1CCCCC1[NH-].[Pt+2]` (stereo unspecified), the growth is 105% (inactive).
As for `Cc1ccc(Nc2c(C(N)=O)cnc3ccc(-c4csc(N)n4)cc23)cc1`, the growth is 108% (inactive).
With `Cl/C(=N\Nc1ccccc1)c1ccccc1`, the growth was 89.4% (inactive).
Still for that read-out and setting: to `COc1cc(-c2c3sc(=O)[nH]c3nc3c2c(=O)[nH]n3C(C)C)cc2c1OCO2` belongs 114% (inactive); to `CC(C)(C)n1cc(-c2ccnc(NCCNS(=O)(=O)c3ccccc3)c2)c(-c2cccc(O)c2)n1`, 88.4% (inactive).
Consider `CC/C(Cc1ccccc1)=C(/c1ccc(O)cc1)c1ccc(OCCN2CCCC2)cc1`, for which the growth is 63% (inactive).
As for `O=C(NC(Cc1ccccc1)C(=O)CCl)OCc1ccccc1` (stereo unspecified), the growth is 87.8% (inactive).
The same measure, in the same setting: next, `CCCCCC(=O)N(CCCC)CCCC`: 93.7% (inactive); `COc1cccc(/C=C2/C(=O)N(Cc3ccco3)SC2=S)c1OC`: 97.8% (inactive).
The same measure, in the same setting: to `COc1ccc(-c2cc(/C=C3\C(=O)Nc4ccc(Cl)cc43)[nH]n2)cc1` belongs 60% (inactive).
As to `CCOC(=O)C(C#N)C1CCCCC1` (stereo unspecified), the growth is 109% (inactive).
Turning to `CC(C)[C@H]1COC(=O)N1[C@@H]1C(=O)N([C@@H](CCC(=O)N2CCN(C3CCCC3)CC2)C(=O)N[C@@H]2CCCc3ccccc32)[C@@H]1/C=C/c1cccc(Br)c1`, the growth is 52.7% (inactive).
Take `Nc1ccc(N2CCOCC2)cc1`: the growth was 104% (inactive).
`COc1cccc(/C=C\C(=O)c2ccccc2)c1`: the growth is 107% (inactive).
In the case of `NS(=O)(=O)c1ccc(-n2ncc3c(=O)[nH]c(CN4CCN(c5cc6c(cc5F)c(=O)c(C(=O)O)cn6C5CC5)CC4)nc32)cc1`, the growth is 107% (inactive).
In the case of `COc1cc(C2CC(=O)Nc3c2c(C)nn3-c2nc3ccccc3[nH]2)cc(OC)c1OC` (stereo unspecified), the growth was 111% (inactive).
As to `CN1CCCCC1CCN1c2ccccc2Sc2ccc(Br)cc21` (stereo unspecified), the growth is 69.6% (inactive).
With `Cc1ccc(C2CC3c4ccccc4C2C2CCCCN32)cc1` (stereo unspecified), the growth was 91.7% (inactive).
In the case of `CCOC(=O)CC(C)=N`, the growth is 111% (inactive).
On the same count and under the same terms, next, `N=S(=O)(NC(=O)c1ccc(Cl)cc1Cl)c1ccc(Br)s1` (stereo unspecified): 96.4% (inactive); `COc1ccc(CN(c2ccc(C)cc2)C2OC(=O)c3ccccc32)cc1OC` (stereo unspecified): 118% (inactive); `c1c2c(cc3c1OCO3)Cc1cc3c(cc1Cc1cc4c(cc1C2)OCO4)OCO3`: 101% (inactive).
For `CCCCCCCCCCCCS(=O)CC(C)O` (stereo unspecified), the growth was 102% (inactive).
Still for that read-out and setting: to `CC1(C)CC(C(=O)OCCCCCCCCCCC[P+](c2ccccc2)(c2ccccc2)c2ccccc2)C(C)(C)N1O` (stereo unspecified) belongs -19.5% (active).
The same measure, in the same setting: to `COc1ccc(/C(=C/c2ccc3ccccc3c2)c2nn[nH]n2)cc1OC` belongs 39% (inactive); to `Cc1cccc(NC(=O)c2sc3nc4c(cc3c2N)C(=O)CCC4)c1`, 35.3% (inactive); to `O=[N+]([O-])c1cccc(C2CC(c3ccccc3)=Nc3ccccc3S2)c1` (stereo unspecified), 97.7% (inactive).
The same measure, in the same setting: to `CCOC(=O)/C=C/c1ccc(C(=O)OCC)[nH]1` belongs 84.8% (inactive); to `CS(CCCCN=C=S)=NC(=O)c1c(F)c(F)c(F)c(F)c1F` (stereo unspecified), 91.7% (inactive); to `COC1C/C(=N\O)C2OC(c3ccccc3)OCC2O1` (stereo unspecified), 100% (inactive).
Turning to `Cc1cc(Nc2nc(N3CCN(C)CC3)nc3ccccc23)n[nH]1`, the growth is 25.5% (inactive).
As to `O=C1Nc2ccccc2/C1=C/C(=N/c1nnc(-c2ccccc2)s1)c1ccccc1`, the growth is 87.3% (inactive).
Consider `COc1ccc(N(Cc2cc(OC)c(OC)c(OC)c2)C2OC(=O)c3ccccc32)cc1` (stereo unspecified), for which the growth was 13.3% (inactive).
Turning to `Cc1csc2ccc(Cl)cc12`, the growth was 96.5% (inactive).
As to `O=C1Nc2ccccc2/C1=C/C(=N/c1nnc(-c2ccc(Cl)cc2)s1)c1ccccc1`, the growth was 75.9% (inactive).
As to `CC(=O)OCC1OC(OC2=C(CC=C(Cl)Cl)C(=O)c3ccccc3C2=O)C(OC(C)=O)C(OC(C)=O)C1OC(C)=O` (stereo unspecified), the growth is 96% (inactive).
Consider `O=C(/C=C/c1ccc(B(O)O)cc1)/C=C/c1ccc(B(O)O)cc1`, for which the growth is 46.8% (inactive).
On to `Cc1cc2cc3cc(C)c(N(C)C)cc3[n+](C)c2cc1N(C)C`, for which the growth was 20.2% (inactive).
